Experimental data: PubChem BioAssay (NCI)
This is part of a sample that, as a whole, favours compounds with a hit. Of some 79,000 tested, about 15% had one in any assay. The source made the active and inactive calls. Rule as the data show it: active = growth inhibition above about 70%; inactive = the rest.

How the values were obtained:
[1] = NCI Yeast Anticancer Drug Screen. Data for the rad52 strain (AID 147);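 also: 0% = growth of vehicle-treated control cultures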; conditions: S. cerevisiae rad52 mutant growth inhibition, hits give high values
How it was run: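 DNA repair-defective yeast; compound exposure; growth scored against vehicle controls.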

[2] = NCI Yeast Anticancer Drug Screen. Data for the wt1 strain (AID 149);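 also: 0% = growth of vehicle-treated wt1 cultures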; conditions: S. cerevisiae wt1 strain (SPY 50644) growth inhibition, hits give high values
How it was run: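 Growth inhibition read against vehicle controls after compound exposure of the wt1 yeast strain.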

[3] = NCI Yeast Anticancer Drug Screen. Data for the rad50EPP+ strain (AID 151);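 also: 0% = growth of vehicle-treated control cultures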; conditions: S. cerevisiae rad50 mutant strain, hits give high values
How it was run: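 rad50EPP+ yeast treated with test compounds. Readout: growth vs vehicle control.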

[4] = NCI Yeast Anticancer Drug Screen. Data for the mgt1 strain (AID 153); conditions: S. cerevisiae mgt1 mutant growth inhibition, hits give high values
How it was run: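 Growth inhibition relative to vehicle controls was scored for the mgt1 yeast strain after compound exposure.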

[5] = NCI Yeast Anticancer Drug Screen. Data for the rad50 strain (AID 155);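 also: 0% = growth of vehicle-only cultures of the same strain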; conditions: S. cerevisiae rad50 strain growth inhibition, hits give high values
How it was run: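 Readout: growth inhibition relative to vehicle-treated cultures. Compound exposure was carried out in a genetically defined yeast strain deficient in DNA damage repair.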

[6] = NCI Yeast Anticancer Drug Screen. Data for the mec2-1 strain (AID 157); conditions: S. cerevisiae mec2-1 strain, hits give high values
How it was run: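 Growth inhibition is read against vehicle-treated controls after compound exposure of the mec2-1 yeast strain, which is defective in DNA damage repair or cell cycle control.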

[7] = NCI Yeast Anticancer Drug Screen. Data for the rad14 strain (AID 159);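 also: 0% = growth of vehicle-treated control cultures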; conditions: S. cerevisiae rad14 strain growth inhibition, hits give high values
How it was run: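 Growth inhibition vs vehicle controls; genetically altered yeast strain (DNA damage repair defect) treated with test compounds.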

[8] = NCI Yeast Anticancer Drug Screen. Data for the sgs1 mgt1 strain (AID 161);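 also: 0% = growth of cultures given vehicle only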; conditions: S. cerevisiae sgs1 mgt1 strain, hits give high values
How it was run: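 Growth of a repair-deficient yeast mutant was monitored after compound treatment and expressed as inhibition relative to vehicle-treated cultures.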

[9] = NCI Yeast Anticancer Drug Screen. Data for the CLN2oe strain (AID 163);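 also: 0% = growth of vehicle-only control cultures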; conditions: S. cerevisiae CLN2oe strain, hits give high values
How it was run: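 Compound-treated yeast; growth vs vehicle ctrl = % inhibition. Genetically altered strain (cell-cycle control).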

[10] = NCI Yeast Anticancer Drug Screen. Data for the cln2 rad14 strain (AID 165);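 also: 0% = growth equal to vehicle treated cultures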; conditions: S. cerevisiae cln2 rad14 strain, hits give high values
How it was run: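 Growth inhibition, relative to vehicle-treated controls, is the read-out. The test organism is a yeast strain with defined genetic alterations, cln2 rad14.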

[11] = NCI Yeast Anticancer Drug Screen. Data for the bub3 strain (AID 167); conditions: S. cerevisiae bub3 mutant strain, hits give high values
How it was run: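 Readout: yeast growth inhibition, expressed relative to vehicle-only wells. The test organism is a mutant strain from a panel with lesions in DNA repair or checkpoint genes.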

[12] = NCI Yeast Anticancer Drug Screen. Data for the wt2 strain (AID 169);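 also: 0% = growth of vehicle-treated yeast cultures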; conditions: S. cerevisiae wt2 strain growth inhibition, hits give high values
How it was run: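 Compound exposure of yeast; growth compared with vehicle controls; inhibition reported.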

[13] = NCI Yeast Anticancer Drug Screen. Data for the mlh1 strain (AID 171);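 also: 0% = growth of vehicle-treated control cultures of the same strain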; conditions: S. cerevisiae mlh1 strain growth inhibition, hits give high values
How it was run: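 Compounds are applied to a genetically altered yeast strain, and its growth is compared with that of vehicle-treated cultures to give percent inhibition.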

[14] = NCI Yeast Anticancer Drug Screen. Data for the sgs1 strain (AID 173);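 also: 0% = growth of vehicle-only control cultures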; conditions: S. cerevisiae sgs1 mutant, hits give high values
How it was run: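 Compounds applied to genetically altered yeast; growth compared with vehicle-treated cultures to give % inhibition.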

[15] = NCI Yeast Anticancer Drug Screen. Data for the mlh1 rad18 strain (AID 175); conditions: S. cerevisiae mlh1 rad18 strain growth inhibition, hits give high values
How it was run: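 Cells of a genetically altered yeast strain, deficient in DNA damage repair, were treated with compound. Their growth was then compared with that of vehicle-treated cultures to give inhibition.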

[16] = NCI Yeast Anticancer Drug Screen. Data for the rad18 strain (AID 177); conditions: S. cerevisiae rad18 mutant growth inhibition, hits give high values
How it was run: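 Compounds are applied to a repair-deficient yeast strain, and growth is compared with that of vehicle-treated cultures to give percent inhibition.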

[17] = at 5.0 µM (retest, dose inferred, filed as 0.5)
[18] = at 50.0 µM (retest, dose inferred, filed as 5.0)

Measured: growth inhibition

CCC(/C=C/c1ccccc1)=N\Nc1ccc(Cl)cc1
active: [1]; at 33.0 µM 86% | [1]; at 100.0 µM 93% | [2]; at 100.0 µM 93% | [5]; at 33.0 µM 77% | [5]; [18] 83% | [5]; at 50.0 µM 97.6% | [5]; at 100.0 µM 93% | [6]; [18] 80% | [6]; at 50.0 µM 85.5% | [7]; at 100.0 µM 76% | [8]; [18] 81% | [8]; at 50.0 µM 86.5% | [10]; at 50.0 µM 89.5% | [11]; [18] 86% | [11]; at 50.0 µM 97.8% | [12]; at 33.0 µM 80% | [12]; at 100.0 µM 94% | [14]; at 33.0 µM 77% | [14]; at 100.0 µM 95% | [15]; [18] 91% | [15]; at 50.0 µM 96% | [16]; at 33.0 µM 79% | [16]; at 100.0 µM 95%
inactive: [1]; at 1.2 µM -1% | [1]; at 3.7 µM 2% | [1]; at 11.0 µM -1% | [2]; at 1.2 µM 0% | [2]; at 3.7 µM -2% | [2]; at 11.0 µM -6% | [2]; at 33.0 µM 48% | [3]; at 1.2 µM 4% | [3]; at 3.7 µM 9% | [3]; at 11.0 µM 19% | [3]; at 33.0 µM 17% | [3]; at 100.0 µM 19% | [4]; at 1.2 µM -4% | [4]; at 3.7 µM 4% | [4]; at 11.0 µM 7% | [4]; at 33.0 µM 5% | [4]; at 100.0 µM 50% | [5]; at 1.2 µM 3% | [5]; at 3.7 µM 9% | [5]; [17] 2% | [5]; at 11.0 µM 12% | [6]; at 1.2 µM 0% | [6]; at 3.7 µM 5% | [6]; [17] -3% | [6]; at 11.0 µM 9% | [6]; at 33.0 µM 6% | [6]; at 100.0 µM 52% | [7]; at 1.2 µM 0% | [7]; at 3.7 µM 0% | [7]; at 11.0 µM 3% | [7]; at 33.0 µM 0% | [8]; [17] 2% | [9]; at 1.2 µM -1% | [9]; at 3.7 µM 1% | [9]; at 11.0 µM 8% | [9]; at 33.0 µM 8% | [9]; at 100.0 µM 48% | [10]; [17] 5% | [10]; [18] 38% | [11]; at 1.2 µM -2% | [11]; at 3.7 µM 2% | [11]; [17] 3% | [11]; at 11.0 µM 5% | [11]; at 33.0 µM 32% | [11]; at 100.0 µM 51% | [12]; at 1.2 µM -4% | [12]; at 3.7 µM -9% | [12]; at 11.0 µM -4% | [13]; at 1.2 µM -2% | [13]; at 3.7 µM 4% | [13]; at 11.0 µM 4% | [13]; at 33.0 µM 2% | [13]; at 100.0 µM 52% | [14]; at 1.2 µM -3% | [14]; at 3.7 µM -4% | [14]; at 11.0 µM -1% | [15]; [17] 7% | [16]; at 1.2 µM -3% | [16]; at 3.7 µM 1% | [16]; at 11.0 µM 3%
